# Assay results published in PubChem BioAssay AID1259415 (National Center for Advancing Translational Sciences (NCATS), 2018).
# Out of some 410,000 compounds screened, about 18,000 (4.4%) were called active. Roughly 7% stayed inconclusive and do not appear here. Only a selection was taken, and actives are over-represented in it overall. Values without a mark were called inactive. Cut-off read from the data, not from the text of the source: active = activity change below about -60%; inconclusive = no clear call, values can overlap the other calls; inactive = above about -39%.
# Experiment: qHTS Assay for inhibitors of the human cytomegalovirus (HCMV)
# Conditions: HFF cells, HCMV-luciferase reporter, 72 h; at 57.5 µM; hits give low values
# Outline: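 After 16 h attachment at 37C, HFF cells received test compound and HCMV-luciferase (1 PFU/cell); reporter luminescence read 72 h later, data normalized against buffer-only and known inhibitor Salinomycin.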
# % is set by controls: 0 for no effect and ±100 for the full control effect.
row,SMILES,"activity change, negative = inhibition"
1,Cc1ccc(C)c(-n2nnnc2SCC(=O)c2c(N)n(C)c(=O)n(C)c2=O)c1,-19.3%
2,CCOC(=O)N1CCN(Cc2nc3c(c(=O)n(C)c(=O)n3C)n2Cc2ccccc2)CC1,-2.17%
3,Cc1ccc(CCN2CC(C(=O)NCCc3ccccc3)CC2=O)cc1 (stereo not given),-5.82%
4,COc1ccc(NC(=O)c2cnc(Nc3ccc(C)c(Cl)c3)c3ccccc23)cc1OC,-10.9%
5,CCOC(=O)NN1C(=O)c2ccccc2NC1c1cccc(O)c1 (stereo not given),-96.9% (active)
6,COc1ccc2c(c1)C(C)=CC(C)(C)N2C(=O)Nc1ccccc1,-99.4% (active)
7,CCOC(=O)c1ccc(NC(=O)CCS(=O)(=O)c2ccc(C)cc2)cc1,0%
8,CC(=O)N1c2ccccc2CC1C(=O)N1CCN(c2ccc(F)cc2)CC1 (stereo not given),16.1%
9,CC1=C[C@H]2Cc3cc(C)cc(C)c3S(=O)(=O)[C@@H]2C=C1,-67.4% (active)
10,CCC(=O)N1CCc2cc(Br)cc(S(=O)(=O)Nc3ccc(C)cc3C)c21,-2.54%
11,COc1ccc(CCNC(=O)CCCn2c(=O)c3ccccc3n(Cc3ccc(F)cc3Cl)c2=O)cc1OC,12.1%
12,CC1CCCCC1NC(=O)COC(=O)Cc1ccc(Cl)cc1 (stereo not given),26.8%
13,O=C(c1cccs1)c1cn(CCOc2ccc(Cl)cc2)c2ccccc12,-4.55%
14,O=C(CSc1nc2ccccc2o1)N1CCN(c2ccc(Cl)cc2)CC1,-0.478%
15,O=S(=O)(Nc1ccc2nc(-c3cccc(Cl)c3)oc2c1)c1ccccc1,-36.4%
16,CCCCn1c(N)c(N(CC)C(=O)/C=C/c2ccco2)c(=O)[nH]c1=O,14.2%
17,O=c1cc(-c2ccccc2)[nH]c2cc(F)ccc12,-67.4% (active)
18,FC(F)(F)c1cccc(-c2cnc3ccccc3n2)c1,32.3%
19,CCOc1ccc(CN2CCN(Cc3ccon3)CC2CCO)cc1 (stereo not given),3.47%
20,COCCCNC(=O)c1c(NC(=O)c2cc(=O)c3cc(C)c(C)cc3o2)sc2c1CCCC2,11.5%
21,Cn1c(CCN2CCN(c3ccccn3)CC2)nc2cc(NS(=O)(=O)c3ccc(F)cc3)ccc21,-85.1% (active)
22,COc1ccc(S(=O)(=O)N2CCc3ccccc32)cc1C(=O)Nc1cc(S(C)(=O)=O)ccc1Cl,-62.7% (active)
23,COCCNC(=O)c1ccc(N2CCC3(CC2)OCCO3)c([N+](=O)[O-])c1,-4.44%

row,SMILES,"activity change, negative = inhibition"
1,C=C1C(=O)[C@]23C[C@H]1CCC2[C@@]1(C)C(C[C@@H]3O)[C@](C)(C(=O)O)CC[C@@H]1O (stereo not given in full),-81.2% (active)
2,COc1ccc(Cn2c(=S)[nH]c3cc(C(=O)NCCCN4CCOCC4)ccc3c2=O)cc1,-65.2% (active)
3,COc1ccc(C(=O)N2CCN(c3ncccn3)CC2)cc1S(=O)(=O)N1CCOCC1,63%
4,Cc1ccc(-c2noc(CNC(=O)c3ccoc3C)n2)cc1,-11.6%
5,CCC(C)Nc1oc(-c2ccc(COc3ccc(Cl)cc3)o2)nc1C#N (stereo not given),-28.6%
6,S=c1c2[nH]cnc2ncn1CCSc1ncnc2nc[nH]c12,-16%
7,Cc1nnc(SCC(=O)NCc2ccccc2Cl)c2nn(-c3ccccc3)c(C)c12,-12.6%
8,Cc1cccc(N2CCN(C(=O)c3ccc(Nc4nc5ccccc5n5nnnc45)cc3)CC2)c1C,9.29%
9,c1cncc(CNC2=NCCC2)c1,46.1%
10,COc1cccc(OCCn2c(-c3ccc(Br)cc3)nc3ccccc3c2=O)c1,43%
11,CNC(=O)c1ccc(-c2nc(CN3CCc4ccccc43)c(C)o2)cc1,18.4%
12,Cc1ccc(NC(=O)CN2c3ccccc3S(=O)(=O)c3ccccc32)cc1F,18.3%
13,O=C1NC(=O)C2C1C(c1ccc([N+](=O)[O-])cc1)=NN2Cc1ccccc1 (stereo not given),-71.6% (active)
14,CCOCCCNC(=O)c1c(NC(=O)Cc2coc3c(C)c(C)ccc23)sc2c1CCC2,-19.7%
15,CCC(=O)N1CCc2cc(S(=O)(=O)NCCC(=O)Nc3cccc(C)c3C)ccc21,4.12%
16,COc1ccc(CN2CCOC2=O)cc1OC,-13.1%
17,Cc1cc(NC(=O)CSCc2ccccc2C)no1,-34.5%
18,COc1ccc(-c2cn3c(C)c(C(=O)Nc4cc(C)cc(C)c4)sc3n2)cc1,27.8%
19,C=C(C)C(=O)O[C@H]1C/C(C)=C\C(=O)/C=C(\C)[C@H](O)[C@@H]2OC(=O)C(=C)[C@@H]21,-98.8% (active)
20,COc1ccc(CC(=O)N2CC3ON=C(c4c(F)cccc4Cl)C3C2)cc1OC (stereo not given),-61.7% (active)
21,c1ccc2c(c1)OCC(c1nn3cnnc3s1)O2 (stereo not given),-4.38%
22,CCCSc1ncc(Cl)c(C(=O)Nc2sc3c(c2C(=O)NCCOC)CCCC3)n1,-24%
